Sfp inh = qHTS Assay for Inhibitors of Bacillus subtilis Sfp phosphopantetheinyl transferase (PPTase); AID 1490, 2009; 310,000 tested, 3.5% active; Biochemical Sfp PPTase activity, qHTS; 4'-phosphopantetheinyl transferase ffp (Bacillus subtilis), Q9F4F7; Potency, µM, for the others: largest response in the series, negative = inhibition, most hits filed as inhibitors;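 further: the enzyme is Sfp with the accession as filed and its product quenches rhodamine fluorescence; potency means the concentration at half of the fitted maximal effect; 0% = enzyme reaction without inhibitor and -100% = no enzyme wells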
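Step 1, compound plus 15 nM Sfp-PPTase, 15 min, room temperature. Step 2, add rhodamine-CoA (5 uM) and BHQ-2-YbbR (12.5 uM). Step 3, read 525/598 nm fluorescence at 0 and 30 min.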
FBPA coupling cs = qHTS Assay for Inhibitors of Fructose-1,6-bisphosphate Aldolase from Giardia Lamblia: Coupling assay counterscreen; 290,000 tested, 0.67% active; AID 2472, 2010; coupling enzyme system counterscreen, AmpLite Red fluorescence; activity change, negative = inhibition, % at 58.2 µM, hits read low; in the data active means activity change below about -30%
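Activity here indicates interference with the coupling reaction, not aldolase inhibition. Compounds at 57.5 uM final met coupling enzymes for 10 min at RT; substrate and AmpLite Red detection followed, with a 525/598 nm fluorescence read after 20 min.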
ALDH1A1 block = qHTS Assay for Inhibitors of Aldehyde Dehydrogenase 1 (ALDH1A1); Aldehyde dehydrogenase 1A1 (Homo sapiens), P00352; Purified ALDH1A1, NADH fluorescence, propionaldehyde substrate; Potency, µM (series often up to 75.3 µM), for inactives: top-dose activity, negative = inhibition, hits mostly inhibitors; 220,000 tested, 7.3% active; active means well fitted inhibition curve with a large enough effect, not every such curve was filed as active; inconclusive means small, poorly fitted or top-dose-only effect, or another doubt; inactive means no such curve, though single readings can be large or run the other way;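 further: potency means the concentration at half of the fitted maximal effect; plate controls were no enzyme wells and a reference inhibitor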
GoLoco inh red = qHTS Assay for Inhibitors of RGS12 GoLoco Motif Activity (Red Fluorophore). Guanine nucleotide-binding protein G(i) subunit alpha-1 (Homo sapiens), P63096. Gai1:RGS12 GoLoco peptide FP, rhodamine, 10 min. Potency, µM (doses to about 61.6 µM), for the others: at the top dose activity, negative = inhibition, usual class: inhibitors. 230,000 tested, 0.44% active. AID 880, 2007; active means well fitted inhibition curve with a large enough effect, not every such curve was filed as active; inactive means no such curve, though single readings can be large or run the other way; further: potency means the concentration at half of the fitted maximal effect; nearly all actives have a fitted effect of over 30% in size
Target sequence (P63096 whole entry, looked up): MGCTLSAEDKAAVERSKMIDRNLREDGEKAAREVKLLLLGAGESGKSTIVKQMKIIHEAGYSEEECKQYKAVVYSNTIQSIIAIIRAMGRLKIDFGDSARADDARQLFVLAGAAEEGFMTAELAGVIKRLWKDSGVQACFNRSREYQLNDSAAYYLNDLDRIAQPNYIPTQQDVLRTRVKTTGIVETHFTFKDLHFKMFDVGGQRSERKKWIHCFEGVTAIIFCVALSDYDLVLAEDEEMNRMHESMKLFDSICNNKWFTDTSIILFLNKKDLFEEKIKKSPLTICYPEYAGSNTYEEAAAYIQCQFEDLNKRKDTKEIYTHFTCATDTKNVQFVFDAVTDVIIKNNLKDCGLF
JMJD2E inh = qHTS Assay for Inhibitors of Human Jumonji Domain Containing 2E (JMJD2E) | JMJD2E catalytic domain, FDH-coupled NADH fluorescence (FDH is formaldehyde dehydrogenase) | Potency, µM (top dose mostly 57.1 µM), without a hit: at the top dose activity change, negative = inhibition, hits mostly inhibitors | 230,000 tested, 1.6% active; active means well fitted inhibition curve with a large enough effect, not every such curve was filed as active; inconclusive means small, poorly fitted or top-dose-only effect, or another doubt; inactive means no such curve, though single readings can be large or run the other way;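 further: potency means the concentration at half of the fitted maximal effect; 0% = wells with enzyme and -100% = buffer wells without enzyme; nearly all actives have a fitted effect of over 50% in size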
Target sequence (B2RXH2 1-337 limits assumed): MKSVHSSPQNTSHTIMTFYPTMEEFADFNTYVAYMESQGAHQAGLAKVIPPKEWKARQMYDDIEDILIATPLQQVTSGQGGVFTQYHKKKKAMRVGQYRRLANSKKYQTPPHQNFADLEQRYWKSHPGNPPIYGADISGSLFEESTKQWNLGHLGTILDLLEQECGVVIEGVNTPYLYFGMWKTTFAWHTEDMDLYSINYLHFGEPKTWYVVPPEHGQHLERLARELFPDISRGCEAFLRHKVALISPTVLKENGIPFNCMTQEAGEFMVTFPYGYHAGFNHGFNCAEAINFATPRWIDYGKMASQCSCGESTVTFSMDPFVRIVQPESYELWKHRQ
NPSR antag = qHTS Assay for Antagonists of the Neuropeptide S Receptor: cAMP Signal Transduction | Q6W5P4 | CHO-NPSR cells, cAMP TR-FRET, antagonist mode | Potency, µM (doses to about 38.3 µM), for the others: top-dose activity change, negative = inhibition, usual class: inhibitors | 220,000 tested, 1% active; further: potency means the concentration at half of the fitted maximal effect; nearly all actives have a fitted effect of over 50% in size
The depositor's hits bear a star; ? = inconclusive; . = no result shown; [ ] = remark or other dose. Only some compounds are listed: those with a hit (about 8.5% of all), similar ones and a draw of the others. Unless noted, the call rests on the fitted dose curve; in most records, active means well fitted curve in the direction sought with a large enough effect; inconclusive means small, poorly fitted or top-dose-only effect, or another doubt; inactive means no such curve, though single readings can be large; an effect the other way counts as inactive or inconclusive. Unless noted, on the % scale 0 is the no-effect control and ±100 the full control effect.

SMILES	Sfp inh	FBPA coupling cs	ALDH1A1 block	GoLoco inh red	JMJD2E inh	NPSR antag
CCn1cc(NC(=O)CCl)c(C)n1	30%	0	4.5µM*	4%	-10%	12%
Cc1ccc(N2C(=O)CC(Sc3ncccc3C(=O)O)C2=O)cc1 (stereo not drawn)	9%	-1	-14%	-6%	-5%	17%
COc1ccccc1NC(=S)NNC(=O)c1cc(C)n(C)n1	25%	-6	-6%	6%	18µM*	0%[46.1 µM]
O=c1[nH]c2cc3c(cc2cc1CN(Cc1cccnc1)C(=S)NCc1ccco1)OCO3	40µM*	1	?	3%	?	39%
CN(C(=O)CN1CCN(c2ccccc2F)CC1)C1CCCc2ccccc21 (stereo not drawn)	8%	2	.	.	.	.
Nc1ccc(S(=O)(=O)O)cc1	.	.	32µM*	6%	.	.
COC(=O)c1cc(C(=O)OCC(=O)N(C)c2ccccc2)cc([N+](=O)[O-])c1	20%	4	.	.	.	.
C/C=C(\C)CN1CCN(c2cc(C)ccc2C)CC1	?	-1	16µM*	-9%	6%	-15%[46.1 µM]
CCCN(CCC)S(=O)(=O)c1cccc(-c2csc(C)n2)c1	-1%	0	.	6%	-4%	-15%
CCOC(=O)C1(CCCc2ccccc2)CCN(C(=O)CCCn2cncn2)CC1	9%	0	?	-3%	12%	-5%
CC(=O)N1CCC2(CC1)CN(Cc1ccccc1)C2	11%	0	7%	-2%	.	.
O=C(O)CCNc1cc(N2CCN(C(=O)c3ccco3)CC2)c2noc3c2c1C(=O)c1ccccc1-3	-23%	-25	.	.	.	.
CC(=O)NS(=O)(=O)c1ccc(NC(=O)/C=C/c2ccccc2)cc1	-7%	-5	-2%	5%	1%	17%
COc1cc(OC)cc(C(=O)NC(C(=O)N2CCc3ccccc3C2)C(C)C)c1 (stereo not drawn)	4%	1	.	.	.	.
CCOC(=O)CNC(=O)C1c2ccccc2C(=O)N(c2ccc(OC)cc2)C1c1ccc(OC)cc1 (stereo not drawn)	13%	4	28µM*	6%	-11%	?
COc1cc2c3nnc(-c4ccc(F)cc4)c-3cn(Cc3cccc(F)c3)c2cc1OC	45µM*	2	11%	58%	?	1%
Nc1c(C(=O)c2ccccc2)sc2nsc(SCCN3CCOCC3)c12	50µM*	-2	.	2%	-2%	?
O=C(c1cc([N+](=O)[O-])cc([N+](=O)[O-])c1)N1CCOCC1	12%	0	17%	-5%	0%	17%[46.1 µM]
COc1cccc2c1C(=O)C=C(C)C2=O	-4%	-39*	?	6%	-13%	-5%
N#CCN1CCC(c2cc(-c3ccco3)n[nH]2)CC1	11µM*	-28	22µM*	6%	-28%	5%
Cc1ccc(C(=O)c2c(NC(=O)CSc3nnc(N)s3)sc3c2CCCC3)cc1	13%	3	-3%	0%	7%	-20%
COn1c2c(c3c4no[n+]([O-])c4ccc31)CCCC2	11%	0	-5%	14%	1%	-11%[46.1 µM]
CC(=O)N(Cc1cc2ccc(C)c(C)c2n2nnnc12)C1CCCC1	-15%	5	?	-2%	0%	-10%[7.67 µM]
N#CC1=C(N)C2=CCCC[C@H]2[C@H](c2ccccc2)C1(C#N)C#N	-9%	-3	?	3%	-3%	5%
CC(C)C[C@@H](CC(=O)N[C@@H](CCC(=O)O)CC(=O)O)NC(=O)[C@@H]1CNCC[C@H]1NC(=O)C[C@@H](NC(=O)C[C@H](Cc1c[nH]c2ccccc12)NC(=O)[C@@H]1CCCC[C@H]1N)C(C)C	-17%	1	-8%	-2%	-13%	.
SMILES	Sfp inh	FBPA coupling cs	ALDH1A1 block	GoLoco inh red	JMJD2E inh	NPSR antag
O=C(/C=C/c1ccc(Cl)cc1)c1cccnc1	?	2	-12%	13%	5%	19%[46.1 µM]
COc1ccc(CCNC(=O)CCS(=O)(=O)c2ccc3c(c2)NC(=O)CO3)cc1OC	9%	.	.	.	.	.
O=C(NC(=S)Nc1ccccc1N1CCCCC1)c1ccco1	8%	3	?	1%	-10%	-24%
COc1c(O)ccc(C2NC(=O)NC(C)=C2C(=O)Nc2ccccc2C)c1[N+](=O)[O-] (stereo not drawn)	10%	-2	-7%	-3%	-27%	2%
CC(=O)Nc1ccc(NC(=O)Cn2cnc3c(nnn3Cc3ccc(F)cc3)c2=O)cc1	-3%	3	11µM*	8%	-5%	13%
COc1ccc2[nH]cc(CCNc3nc(-c4ccc(N(C)C)cc4)nc4ccccc34)c2c1	18µM*	-6	?	6%	.	.
Cc1cccn2c(CN(C)CC3CCCCO3)c(C(=O)N3CCCCC3)nc12 (stereo not drawn)	2%	1	0.2µM*	-1%	-2%	13%
CN(CC(=O)NCCc1ccc(S(N)(=O)=O)cc1)S(=O)(=O)/C=C/c1ccccc1	2%	1	.	.	.	.
OC1(c2ccccc2)CNCCc2ccccc21 (stereo not drawn)	-11%	0	.	.	.	.
CCCC[C@]12Cc3cc(C#N)ccc3C(O1)c1c(cc(C)n(-c3ccccc3)c1=O)O2	-3%	-3	.	.	.	.
C=CCn1c(=O)c2ccccc2n2c(SCC(=O)NC)nnc12	-1%	4	.	.	.	.
CC(=O)Nc1ccc2c(c1)ncn2-c1ccc(C)cc1	12%	5	6%	-2%	-1%	-5%
COc1ccc(OC)c(NC(=O)C2C3CCC(C3=C(C)C)C2C(=O)O)c1 (stereo not drawn)	40µM*	-11	13%	-17%	-15%	0%[46.1 µM]
Cc1nc2ccccc2n2c(O)c(CC(=O)O)cc12	10%	9	?	13µM*	?	-29%[46.1 µM]
[N-]=[N+]=CC(=O)C(Cc1ccccc1)N1C(=O)c2ccccc2C1=O (stereo not drawn)	9%	0	2.8µM*	-3%	3%	-8%[46.1 µM]
COC(=O)c1sc2nc(-c3ccco3)ccc2c1N	8.9µM*	3	?	-20%	?	-4%[46.1 µM]
NC(=O)CS(=O)(=O)c1nc2ccccc2n1CC(=O)N1CCCCC1	16%	1	9%	8%	-3%	-10%[46.1 µM]
COc1ccc(CNC(=O)CN(Cc2ccccc2)C(=O)c2csnn2)cc1	10%	1	?	5%	-5%	2%[46.1 µM]
O=C1c2ccccc2C(=O)C1(O)O	.	.	1.2µM*	6%	.	.
COc1cc([C@@H]2c3cc4c(cc3[C@@H](O)[C@H]3COC(=O)[C@H]23)OCO4)cc(OC)c1O[Si](C)(C)C(C)(C)C	-11%	-3	.	0%	-10%	10µM*
Cc1cc(/C=N/n2cnnc2)c(C)n1-c1ccc(OCc2ccc(Cl)cc2)cc1	45µM*	-5	?	5%	?	10µM*
